This is a sample that favours compounds with a hit; in the whole collection about 8% have one here.
HT1080-NT tox – kills 2HG-producing HT-1080-NT fibrosarcoma cells; HT-1080-NT fibrosarcoma viability, CellTiter-Glo ATP luminescence, 48 h; Potency, µM (doses to about 46.1 µM), for the others: at the top dose activity, negative = less viability, usual class: cytotoxic; actives 1.6% (n = 360,000); AID 686970;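 further: NT is the 2HG producing partner of a matched IDH1 knockdown line; 0% = DMSO-treated cells and -100% = media-only wells without cells; nearly all actives have a fitted effect of over 55% in size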
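Luminescent CellTiter-Glo readout after 48 hours of compound exposure at 37 degrees C defined viability of HT-1080-NT cells. Activity was normalized to DMSO wells and cell-free media wells; concentration-response curves were fitted and assigned curve classes.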
MCF10A rereplic – induces DNA re-replication in MCF 10a normal breast cells; Potency, µM (top dose mostly 46.1 µM), for inactives: at the highest dose activity, positive = re-replication, hits mostly activators; actives 2.9% (n = 350,000); MCF 10A DNA re-replication, Hoechst nuclear intensity, 48 h; further: % of control where 0% means no effect; nearly all actives have a fitted effect of over 50% in size
HT1080 IDH1KD tx – toxicity to HT-1080 IDH1 knockdown cells (counter line). HT-1080 IDH1 knockdown viability, ATP luminescence, 48 h. Potency, µM (series often up to 46.1 µM), inactives show at the top dose activity, negative = toxicity, most hits filed as cytotoxic. actives 2% (n = 360,000);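 further: 0% = DMSO wells and -100% = cell-free medium wells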
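Luminescent ATP read-out (CellTiter-Glo, 10 min at room temperature) after 48 h compound exposure at 37 °C gave viability of IDH1-knockdown HT-1080 cells. Activity was normalised to DMSO and cell-free wells, then fitted as concentration-response curves.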
KB-V1 cytotox – kills drug-selected multidrug resistant KB-V1 cells; actives 3.4% (n = 400,000); KB-V1 MDR cells viability, CellTiter-Glo, 72 h; Potency, µM (highest dose often 46.1 µM), usual class: cytotoxic; AID 1347076; further: on the % scale 0 is the no-effect control and ±100 the full control effect; nearly all actives have a fitted effect of over 60% in size
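Potencies derive from concentration-effect curves fitted to normalized luminescence (CellTiter-Glo) of KB-V1 cells treated for 72 h at 37 degrees C in phenol-red-free DMEM containing 10% FBS.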
KB-3-1 tox – kills parental KB-3-1 adenocarcinoma cells; AID 1347075; actives 1.4% (n = 400,000); Potency, µM (highest dose often 46.1 µM), most hits filed as cytotoxic; KB-3-1 viability, CellTiter-Glo ATP luminescence, 72 h; further: on the % scale 0 is the no-effect control and ±100 the full control effect; nearly all actives have a fitted effect of over 60% in size
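Cells are dispensed, compounds pinned in, plates held at 37 °C for 72 h, then CellTiter-Glo is added and luminescence read after 10 minutes. Cell line: parental KB-3-1 in phenol-red-free DMEM, 10% FBS.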
SW480 rerep – induces DNA re-replication in SW480 colon adenocarcinoma cells. SW480 DNA re-replication, Hoechst DNA content imaging, 48 h. Potency, µM (series often up to 46.1 µM), for the others: top-dose re-replication activation, hits mostly activators. actives 1.8% (n = 340,000). AID 624297; further: % of control where 0% means no effect; nearly all actives have a fitted effect of over 55% in size
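Cells (250 per well) received 23 nL compound or DMSO by pin tool and were kept 48 hr at 37 C, 5% CO2. Nuclei were then stained with Hoechst for 40 min and scanned for DNA content.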
Starred values were filed as active, the others as inactive; i = inactive; ? = inconclusive; . = not tested or not shown; [ ] = another dose, or the depositor's remark. The call rests on the fitted dose curve; in most records, active means well fitted curve in the direction sought with a large enough effect; inconclusive means small, poorly fitted or top-dose-only effect, or another doubt; inactive means no such curve, though single readings can be large; an effect the other way counts as inactive or inconclusive. Potency means the concentration at half of the fitted maximal effect.

SMILES	HT1080-NT tox	MCF10A rereplic	HT1080 IDH1KD tx	KB-V1 cytotox	KB-3-1 tox	SW480 rerep
CCOC(=O)N/N=C\c1ccc([N+](=O)[O-])s1	-17%	10%	?	i	?	?
COC(=O)C1=C(C(=O)OC)SC2(S1)C(C(=O)OC)=C(C(=O)OC)SC1=C2c2cccc(C)c2NC1(C)C	4µM*	16%	7.1µM*	i	i	?
Cc1nc(NC(=O)/C=C/c2ccccc2)sc1C(=O)Nc1ccccc1	?	21µM*	?	i	i	?
COc1ccc(Cn2c(-c3ccc(C)cc3)c[n+]3ccccc23)cc1	4.1µM*	?	1.2µM*	i	3.3µM*	-2%
CC(C)CC(=O)NC(c1ccccc1Cl)c1c(O)ccc2ccccc12 (centres undefined)	-26%	?	?	21µM*	?	?
CCOC(=O)c1c(NC(=O)COc2ccccc2F)sc2c1CC(C)(C)NC2(C)C	0%	0%	8%	?	?	?
OCCCCCN=c1cc(-c2ccccc2)oc2ccc(Cl)cc12	-9%	26%	-27%	?	?	19%
CC(=O)NC1C(=O)N(CC(C)C)c2ccccc21 (centres undefined)	4%	0%	0%	i	i	-17%
Nc1nc2ccccc2n1C(=O)CCc1ccccc1	?	?	-19%	i	18µM*	?
COCc1cc(=O)[nH]c(Nc2nc3ccc(C)cc3o2)n1	4%	?	?	?	21µM*	?
C=CCOc1ccc(CN(C)C(=O)c2ccc(CNS(=O)(=O)c3ccc(C)c(C)c3)cc2)cc1	?	?	?	?	13µM*	-9%
O=C(Cc1ccccc1)NCC(=O)Nc1cc(Cl)ccc1Cl	?	0%	?	?	?	12%
Cc1onc(-c2ccccc2Cl)c1C(=O)Nc1cccc(-c2nc3ncccn3c2C)c1	-2%	?	-8%	8.2µM*	i	7%
O=C(CN1C(=O)NC2(CCCCCCC2)C1=O)NC1CCCc2ccccc21 (centres undefined)	12%	-5%	15%	i	i	.
C=CC(=O)Nc1ccc(CN2C(=O)N(c3c(Cl)c(OC)cc(OC)c3Cl)Cc3cnc(NCCCCN(CC)CC)nc32)cc1	23µM*	?	15µM*	i	12µM*	?
CCC1=C(c2ccc(C)cc2)S(=O)(=O)N=C1N1CCC(C(=O)NCCc2ccc(Cl)cc2)CC1	.	.	.	i	15µM*	.
O=C(NC1=C(Nc2ccc(Cl)cc2)C(=O)c2ccccc2C1=O)c1ccccc1	?	3%	-17%	21µM*	18µM*	?
COc1ccc(S(=O)(=O)Nc2ccccc2C)cc1	?	21µM*	?	?	?	13µM*
Cc1c(CCC(=O)NCCCn2ccnc2)c(=O)oc2c(C)c3oc4c(c3cc12)CCCC4	-21%	14%	-17%	i	23µM*	-3%
C/C(=N\Nc1nc2c(s1)CCCC2)c1ccc(Cl)cc1	23µM*	?	23µM*	?	?	?
CSc1nc2ccsc2c(=O)n1-c1cccnc1	21%	-4%	19%	i	i	-52%
O=S(=O)(c1ccccc1)c1nc(-c2ccc(F)cc2)oc1N1CCCCCC1	.	.	.	?	i	.
COc1ccc(-c2csc(NC(=O)c3c(OC)cccc3OC)n2)cc1	4%	?	0%	i	i	4%
COc1cc(/C=C2\SC(N)=NC2=O)cc(Cl)c1O	-2%	0%	-12%	i	i	-3%
COc1ccc(OCC(=O)Nc2ccc(N3CCN(C(=O)c4ccco4)CC3)cc2)cc1	-28%	?	1%	i	i	-1%
SMILES	HT1080-NT tox	MCF10A rereplic	HT1080 IDH1KD tx	KB-V1 cytotox	KB-3-1 tox	SW480 rerep
Cc1cccc(CSC2=NCCN2C(=O)c2ccc(S(=O)(=O)N(C)C)cc2)c1	-12%	3%	-1%	i	i	29µM*
CCOC(=O)c1ccc(NC(=O)C2(c3ccccc3)CCCC2)cc1	4%	26%	1%	15µM*	i	-7%
COC(=O)CC1=C(C)C(=O)CC2C(C)(C)CCCC12C (centres undefined)	0%	1%	-6%[9.24 µM]	i	i	-5%
COc1ccc(N2C(=O)c3ccc(C(=O)Nc4cc(OC)ccc4OC)cc3C2=O)cc1	3%	8%	18%	i	i	-16%
Cc1c(C(=O)c2no[n+]([O-])c2C(=O)c2cnn(C)c2C)cnn1C	?	11µM*	?	i	?	?
Cc1ccc2cccc(Oc3ccc([N+](=O)[O-])cc3[N+](=O)[O-])c2n1	0%	6%	0%	?	i	-2%
COC(=O)C12OCC34C(CC5C(C)=C(O)C(=O)CC5(C)C3C(O)C1O)OC(=O)C(OC(=O)C=C(C)C)C24 (centres undefined)	-26%	?	0.037µM*	7.3µM*	0.21µM*	?
CSCCOC(=O)c1[nH]c2c(c1C)C(=O)CC(c1ccco1)C2 (centres undefined)	?	?	2.3µM*	?	1.2µM*	1.3µM*
O=C(Nc1cccnc1Cl)c1ccc(Cl)c([N+](=O)[O-])c1	8%	15%	8%	i	i	23µM*
CCOC(=O)c1c(C)n(CCO)c2ccc(O)cc12	26%	-21%	-2%	i	i	-4%
Cc1ccc(CNc2ccc(S(=O)(=O)N3CCOCC3)cc2[N+](=O)[O-])cc1	0%	12%	-8%	5.2µM*	i	11%
CSc1nnc(NC(=O)c2nc(S(=O)(=O)Cc3ccccc3)ncc2Cl)s1	21µM*	?	23µM*	?	18µM*	?
Cc1nonc1NC(=O)CSc1nc(C23CC4CC(CC(C4)C2)C3)nc2ccccc12	-3%	10µM*	3%	?	?	?
O=C(c1ccco1)N1CCCN(C(=O)c2ccco2)CC1	16%	6%	6%	i	i	-13%
CCc1ccc(CNC(=O)c2ccc3c(c2)c(C)c(C)n3Cc2ccccc2)cc1	.	.	.	i	i	.
CCCCCOc1ccc(C(=O)CCN2CCOCC2)cc1	?	?	?	i	i	3%

Compound activity as filed in PubChem BioAssay.
